The results in this text go back to PubChem BioAssay (NCATS).

Results filed as inconclusive are left out. Activity calls are given as the source filed them. Calls follow the shape of the dose curve; as a rule, active = well fitted cell-killing curve with a large enough effect; inconclusive = small, poorly fitted or top-dose-only effect, or effect the other way; inactive = no such curve, though single readings can be large or run the other way.
Potency is read from the fitted curve at half-maximal effect.

The assay can be described thus: Quantitative High-Throughput drug screen in 47 multiple myeloma cell lines against the NCATS MIPE library collection: MM1R_ATCC cell viability assay (AID 1918981). Also: nearly all actives have a fitted effect of over 35% in size. As to conditions: MM1R multiple myeloma cells, CellTiter-Glo viability, 48 h; series mostly up to 45.8 µM. An excerpt:
PI: Beverly A. Mock Ph.D.
Laboratory of Cancer Biology and Genetics,
Center for Cancer Research, National Cancer Institute,
National Institute of Health, Bethesda, Maryland
Drug resistance and disease progression are common in multiple myeloma (MM) patients, underscoring the need for new therapeutic combinations. […] We hypothesized that effective combinations would reduce MYC expression and enhance p16 activity. […] These preclinical data identify potentially useful drug combinations for evaluation in drug-resistant MM and reveal potential mechanisms of combined drug sensitivity.
Described herein is the primary MIPE qHTS used to cherrypick compounds. Validated compounds were then further tested for potential synergistic activiy.
[1] Peat TJ, Gaikwad SM, Dubois W, Gyabaah-Kessie N, Zhang S, Gorjifard S, Phyo Z, Andres M, Hughitt VK, Simpson RM, Miller MA, Girvin AT, Taylor A, Williams D, D'Antonio N, Zhang Y, Rajagopalan A, Flietner E, Wilson K, Zhang X, Shinn P, Klumpp-Thomas C, McKnight C, Itkin Z, Chen L, Kazandijian D, Zhang J, Michalowski AM, Simmons JK, Keats J, Thomas CJ, Mock BA. Drug combinations identified by high-throughput screening promote cell cycle transition and upregulate Smad pathways in myeloma. Cancer Lett. 2023 Aug 1;568:216284. doi: 10.1016/j.canlet.2023.216284. Epub 2023 Jun 24. PMID: 37356470; PMCID: PMC10408729.
SEQUENCE No. (e.g., 1, 2, 3, etc.); […] (e.g., Cells, Incubation, Reagent, etc.); VALUE and DESCRIPTION.
1; Cells; 5 uL; white, solid bottom 1536-well Greiner assay plate.
2; Compounds; 23 nL; Kalypsis pin tool (Wako USA) equipped with a 1536-well pin head to transfer to the assay plates.
3; Incubation; 48 hours; 37C incubation.
4; Reagent;5uL; CellTiter Glo (Promega).
5; Detector; 425V; Luminescence; Viewlux PerkinElmer.
NOTES (numbers refer to Sequence numbers above)
1. The cell-based screening methods employed in this study were like those previously published. Briefly, the corresponding myeloma cell lines were screened in 1,536-well plates with 500 cells, 5-uL per well for inhibition of cell viability (assessed by measuring ATP levels with CellTiterGlo).
2. NCATS MIPE 4.0 library of approved and investigational drugs were added using the Kalypsis pin tool. Wells treated with DMSO only for 100% viability and media only for 0% viability were used as controls.
3. The assay plates were covered and incubated for 48 hours in a 37C, 5% CO2 incubator with controlled humidity.
4. After 48 hours, CellTilter-GloTM luminescent substrate mix (Promega) reagent was added to the assay plate and plates we incubated for 5 min at room temperature.
5. Signal was measured as median relative luminescence units on a ViewLux (PerkinElmer) multiplate reader.
[1] Heske CM, Davis MI, Baumgart JT, Wilson K, Gormally MV, Chen L, Zhang X, Ceribelli M, Duveau DY, Guha R, Ferrer M, Arnaldez FI, Ji J, Tran HL, Zhang Y, Mendoza A, Helman LJ, Thomas CJ. Matrix Screen Identifies Synergistic Combination of PARP Inhibitors and Nicotinamide Phosphoribosyltransferase (NAMPT) Inhibitors in Ewing Sarcoma. Clin Cancer Res. 2017 Dec 1;23(23):7301-7311. doi: 10.1158/1078-0432.CCR-17-1121. Epub 2017 Sep 12. PMID: 28899971; PMCID: PMC6636827.
A general note: Cellular ATP, detected with luciferase, serves as a proxy for viable cell number.
On to `C[C@@H]1CC[C@@]2(OC1)O[C@H]1C[C@H]3[C@@H]4CC=C5C[C@@H](O[C@@H]6O[C@H](CO)[C@@H](O[C@@H]7O[C@@H](C)[C@H](O)[C@@H](O)[C@@H]7O)[C@H](O)[C@@H]6O[C@@H]6O[C@@H](C)[C@H](O)[C@@H](O)[C@@H]6O)CC[C@]5(C)[C@@H]4CC[C@]3(C)[C@@H]1[C@H]2C`, for which the Potency was 2.09 µM (active). With `c1cc2c(cc1[C@H]1OC[C@H]3[C@H]1CO[C@H]3c1ccc3c(c1)OCO3)OCO2` the entry was “inactive”; with `CC=C(C)C(=O)O[C@H]1C(C)=C2[C@@H]3OC(=O)[C@@](C)(O)[C@@]3(O)[C@@H](OC(=O)CCC)C[C@](C)(OC(C)=O)[C@@H]2[C@@H]1OC(=O)CCCCCCC`, 0.0166 µM (active); with `CN1[C@H]2CC(O)C[C@H]1[C@H]1O[C@H]12` (stereo not given in full), 16.6 µM (active). `CC1(N2CCC(n3c([C@@H]4CCCNC4)nc4ccccc43)CC2)CCCCCCC1`: the Potency was 14.8 µM (active).

Turning to `N=c1c2c(-c3ccccc3)c(-c3ccccc3)n(Cc3ccccc3)c2ncn1C1CCC(O)CC1` (stereo not given), the Potency is 18.7 µM (active).

As to `Cc1[nH]nc2ccc(-c3cncc(OC[C@@H](N)Cc4c[nH]c5ccccc45)c3)cc12`, the Potency is 1.48 µM (active). Regarding `CC[C@@]1(O)C(=O)OCc2c1cc1n(c2=O)Cc2cc3ccccc3nc2-1`, the Potency was 0.0264 µM (active). On to `C=C[C@@H]1CN2CCC1C[C@@H]2[C@@H](O)c1ccnc2ccccc12` (stereo not given in full), for which the Potency is 16.6 µM (active). To `COCC1(CO)C(=O)C2CCN1CC2` (stereo not given) belongs 0.469 µM (active). Turning to `CC(C)[C@H]1C(=O)N[C@H](CO)Cc2c[nH]c3cccc(c23)N1C`, the Potency entry is “inactive”.

With `CCOC(=O)c1cncn1[C@H](C)c1ccccc1`, the Potency entry was “inactive”.

With `COC1=CC(C)=C[C@@H](C)[C@@H](O)[C@@H](C)CC(C)=CC=C[C@H](OC)[C@H]([C@@H](C)[C@@H](O)[C@H](C)[C@@]2(O)C[C@@H](O)[C@H](C)[C@@H](C(C)C)O2)OC1=O`, the Potency was 1.66 µM (active). To `CCC(=O)OC1CCC2C3CCC4=CC(=O)CC[C@@]4(C)C3CC[C@]12C` (stereo not given in full) belongs “inactive”; to `CC(C)(C)c1cc(C=C(C#N)C#N)cc(Br)c1O`, 23.5 µM (active). To `C=CCON=C(C[C@H]1O[C@@H]2O[C@]3(C)CC[C@@H]4[C@H](C)CC[C@@H]([C@H]1C)[C@@]24OO3)[C@H]1O[C@@H]2O[C@]3(C)CC[C@H]4[C@H](C)CC[C@@H]([C@@H]1C)[C@@]24OO3` belongs 0.296 µM (active); to `CC(C)(O)C=CC(=O)[C@](C)(O)[C@H]1[C@H](O)C[C@]2(C)[C@@H]3CC=C4[C@@H](C=C(O)C(=O)C4(C)C)[C@]3(C)C(=O)C[C@@]12C`, 0.0372 µM (active). For the compound `N#C[C@H](O[C@@H]1O[C@H](CO[C@@H]2O[C@H](CO)[C@H](O)[C@H](O)[C@H]2O)[C@H](O)[C@H](O)[C@H]1O)c1ccccc1`, the Potency is 29.6 µM (active). With `CC(C)N[C@@H]1CCn2c(=O)[nH]c3cccc(c32)[C@@H]1O` the figure was 6.62 µM (active); with `CCc1c(C(=O)C(N)=O)c2c(OCC(=O)O)cccc2n1Cc1ccccc1`, “inactive”; with `CC(=O)O[C@@]12CO[C@H]1C[C@H](O)[C@@]1(C)C(=O)[C@H](O)C3=C(C)[C@@H](O)C[C@@](O)([C@@H](OC(=O)c4ccccc4)[C@@H]21)C3(C)C`, 7.43 µM (active). To `COc1cccc2c1[C@]13CCN(CC4CC4)[C@H](C2)[C@]1(OC)CCC(=O)C3` belongs “inactive”; to `C[C@H]([C@H](O)CCC(C)(C)O)[C@H]1CC[C@@]2(O)C3=CC(=O)[C@@H]4C[C@@H](O)[C@@H](O)C[C@]4(C)[C@@H]3CC[C@]12C`, “inactive”; to `CCCC[N+]1(C)[C@H]2CC(OC(=O)[C@H](CO)c3ccccc3)C[C@H]1[C@H]1O[C@H]12` (stereo not given in full), “inactive”. On to `c1ccc(CCCN2CCN(CCOC(c3ccccc3)c3ccccc3)CC2)cc1`, for which the Potency was 23.5 µM (active). To `CC(=Cc1csc(C)n1)[C@@H]1C[C@H]2O[C@@H]2CCC[C@H](C)[C@@H](O)[C@@H](C)C(=O)C(C)(C)[C@@H](O)CC(=O)O1` belongs “inactive”; to `CCNC(=O)C[C@@H]1N=C(c2ccc(Cl)cc2)c2cc(OC)ccc2-n2c(C)nnc21`, 0.59 µM (active); to `O=C(Oc1ccc([N+](=O)[O-])cc1)N1CCC(C(O)(c2ccc3c(c2)OCO3)c2ccc3c(c2)OCO3)CC1`, “inactive”. In the case of `CC(C)(C)[C@]1(O)C[C@@H]2OC(=O)C[C@@]23C(=O)O[C@@H]2OC(=O)[C@H](O)C213` (stereo not given in full), the Potency entry is “inactive”.

Turning to `C[C@@H]1O[C@@H](O[C@@H]2C=C3CC[C@@H]4[C@@H](CC[C@]5(C)[C@H](c6ccc(=O)oc6)CC[C@@]45O)[C@@]3(C)CC2)[C@H](O)[C@H](O)[C@H]1O`, the Potency is 0.0264 µM (active). In the case of `COc1ccc(N(C(=O)Oc2c(C)cccc2C)c2ccnc(Nc3ccc(N4CCN(C)CC4)cc3)n2)c(OC)c1`, the Potency is 2.35 µM (active). With `CC(O)=C(C#N)C(=O)Nc1cc(Br)ccc1Br` the figure was 20.9 µM (active); with `C[C@]12CC[C@H]3[C@@H](CCC4=CC(=O)CC[C@@]43C)[C@H]1CC[C@H]2O`, “inactive”. To `CN[C@@H]1Cc2cccc3[nH]c(=O)n(c23)C1` belongs “inactive”; to `CC=C(C)C(=O)N[C@@H](c1ccccc1)[C@@H](O)C(=O)O[C@H]1C[C@@]2(O)[C@@H](OC(=O)c3ccccc3)[C@@H]3[C@]4(OC(C)=O)CO[C@@H]4C[C@H](O)[C@@]3(C)C(=O)[C@H](OC(C)=O)C(=C1C)C2(C)C`, “inactive”. With `O=S(=O)(CC1CS1)c1ccc(Oc2ccccc2)cc1` (stereo not given) the figure was 16.6 µM (active). As for `O=C(Oc1ccc([N+](=O)[O-])cc1)N1CCN(Cc2cccc(Oc3ccccc3)c2)CC1`, the Potency entry was “inactive”.

As to `O=S(=O)(F)Cc1ccccc1`, the Potency entry was “inactive”.

As for `C[C@]12COC(=O)C[C@@H]1CC[C@@H]1[C@H]2CC[C@@]2(C)[C@H]1CC[C@]2(C)O`, the Potency result is “inactive”. Turning to `C#CC1(O)CCC2C3CCC4=CC(=O)CCC4(C)C3CCC21C` (stereo not given), the Potency entry is “inactive”.
